According to PubChem BioAssay AID1159580 (chemical genetic matrix, 2015):
“And” between values parts separate entries of the source, which are not always exact repeats. Equal entries are not always repeated. Hit rate of the full screen: of about 5,500 compounds, about 2,000 (36%) were called active. Another 18% or so got no clear call; they are omitted. Rule as the data show it: active = normalized growth mostly below about 0.91 (no sharp cut-off); inconclusive = no clear call, values can overlap the other calls; inactive = mostly above about 0.92. The list shows a part of the results.

Assay: chemical genetic growth profiling, strain panel (AID 1159580);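 also: tested at 20 µM; growth read once vehicle control cultures reached saturation at 30 °C; 1 = growth at the plate median or of vehicle wells; lower values mean less growth of the strain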
Details: S. cerevisiae deletion strains, growth OD

Measured: normalized growth

CC1OC1P(=O)(O)O (stereo not given)
inactive: locus YAL021C, strain ccr4, hits give low values 1 | locus YAL026C, strain drs2, hits give low values 1.02 | locus YAL030W, strain snc1, hits give low values 0.998 | locus YAL040C, strain CLN3, hits give low values 0.959 | locus YBL061C, strain skt5, hits give low values 0.996 | locus YBR009C, strain hhf1, hits give low values 0.978 | locus YBR021W, strain FUR4, hits give low values 0.973 | locus YBR023C, strain chs3, hits give low values 0.988 | locus YBR171W, strain sec66, hits give low values 1 | locus YBR229C, strain ROT2, hits give low values 0.994 | locus YBR231C, strain swc5, hits give low values 0.992 | locus YBR279W, strain paf1, hits give low values 0.991 | locus YCL011C, strain gbp2, hits give low values 1.03 | locus YCL016C, strain dcc1, hits give low values 0.984 | locus YCL029C, strain bik1, hits give low values 0.993 | locus YCL061C, strain MRC1 (second series), hits give low values 1.01 | locus YCL069W, strain vba3, hits give low values 1 | locus YCR088W, strain abp1, hits give low values 1 | locus YDL005C, strain med2, hits give low values 0.977 | locus YDL035C, strain GPR1, hits give low values 0.991 | locus YDL040C, strain nat1, hits give low values 0.991 | locus YDL074C, strain BRE1, hits give low values 1.04 | locus YDL101C, strain DUN1, hits give low values 0.992 | locus YDL134C, strain PPH21, hits give low values 0.977 | locus YDL185W, strain tfp1, hits give low values 0.979 | locus YDL192W, strain arf1, hits give low values 0.991 | locus YDR001C, strain nth1, hits give low values 1 | locus YDR069C, strain doa4, hits give low values 0.986 | locus YDR101C, strain arx1, hits give low values 1 | locus YDR137W, strain rgp1, hits give low values 1.01 | locus YDR150W, strain NUM1, hits give low values 0.994 and 1 | locus YDR159W, strain sac3, hits give low values 0.934 | locus YDR162C, strain NBP2, hits give low values 0.987 | locus YDR195W, strain ref2 0.983 | locus YDR297W, strain sur2, hits give low values 1.01 | locus YDR318W, strain mcm21, hits give low values 0.984 | locus YDR334W, strain swr1, hits give low values 1 | locus YDR335W, strain msn5, hits give low values 0.996 | locus YDR363W, strain ESC2, hits give low values 0.974 | locus YDR388W, hits give low values 0.988 | locus YDR392W, strain spt3, hits give low values 0.892 | locus YDR502C, strain sam2, hits give low values 0.983 | locus YEL003W, strain gim4, hits give low values 1 | locus YEL037C, strain rad23, hits give low values 1 | locus YEL061C, strain CIN8 (second series), hits give low values 1 | locus YEL061C, strain CIN8, hits give low values 1 | locus YER002W, strain NOP16, hits give low values 0.978 | locus YER015W, strain faa2, hits give low values 0.981 | locus YER016W, strain bim1, hits give low values 0.974 | locus YER110C, hits give low values 0.987 | locus YER111C, strain swi4, hits give low values 1 | locus YER155C, strain BEM2 (second series), hits give low values 0.965 | locus YER155C, strain BEM2, hits give low values 0.994 | locus YER167W, strain BCK2, hits give low values 0.973 | locus YFR010W, strain ubp6, hits give low values 1 | locus YGL078C, strain dbp3, hits give low values 0.988 | locus YGL086W, strain mad1, hits give low values 1 | locus YGL167C, strain pmr1, hits give low values 0.997 | locus YGL173C, strain kem1, hits give low values 0.99 | locus YGL227W, strain vid30, hits give low values 1 | locus YGL240W, strain doc1, hits give low values 0.968 | locus YGL248W, strain PDE1, hits give low values 1.01 | locus YGL253W, strain hxk2, hits give low values 1.03 | locus YGR078C, strain PAC10, hits give low values 1.02 | locus YGR135W, strain pre9, hits give low values 0.966 | locus YGR252W, strain gcn5, hits give low values 0.982 | locus YHR013C, strain ard1, hits give low values 0.987 | locus YHR027C, strain rpn1, hits give low values 0.993 | locus YHR030C, strain SLT2, hits give low values 0.994 | locus YHR079C, strain IRE1 (second series), hits give low values 0.989 | locus YHR094C, strain hxt1, hits give low values 0.987 | locus YHR129C, strain ARP1, hits give low values 0.987 | locus YHR142W, strain chs7, hits give low values 1.01 | locus YHR200W, strain rpn10, hits give low values 0.989 | locus YIL066C, strain RNR3, hits give low values 1 | locus YIL073C, strain SPO22, hits give low values 0.944 | locus YIL125W, strain kgd1, hits give low values 0.992 | locus YIR030C, strain dcg1, hits give low values 0.985 | locus YJL092W, strain hpr5, hits give low values 1 | locus YJL095W, strain BCK1 (second series), hits give low values 0.998 | locus YJL095W, strain BCK1, hits give low values 1.01 | locus YJL115W, strain asf1, hits give low values 1 | locus YJL129C, strain trk1, hits give low values 1.01 | locus YJL134W, strain LCB3, hits give low values 0.989 | locus YJL154C, strain vps35, hits give low values 0.996 | locus YJL164C, strain tpk1, hits give low values 0.986 | locus YJL166W, strain qcr8, hits give low values 0.986 | locus YJL168C, strain set2, hits give low values 0.989 | locus YJL187C, strain SWE1 (second series), hits give low values 1.02 | locus YJR043C, strain POL32, hits give low values 1.01
